# Measured values published in the supplement of paper PMC13380429.
# System: Vero E6 infected with SARS-CoV-2
# Experiment: SARS-CoV-2 infection rate relative to infected DMSO; higher = more infection, active = 60 or less
# Settings: 24 h
row,Structure (SMILES),SARS-CoV-2 infection rate
1,C=C1/C(=C\C=C2/CCC[C@]3(C)[C@@H]([C@H](C)CC[C@@H](O)C(C)C)CC[C@@H]23)C[C@@H](O)C[C@@H]1O [tacalcitol] (10 µM),120% (inactive)
2,O=C(Nc1ccc(Oc2ccc(Cl)cn2)c(Cl)c1)c1ccccn1 (10 µM),102% (inactive)
3,NCCCCN=C(N)N [agmatine] (10 µM),106% (inactive)
4,CCN1CCN(C(=O)N[C@@H](C(=O)N[C@@H]2C(=O)N3C(C(=O)O)=C(CSc4nnnn4C)CS[C@H]23)c2ccc(O)cc2)C(=O)C1=O [cefoperazone] (10 µM),104% (inactive)
5,Cc1cc(C2CCCCC2)n(O)c(=O)c1 [ciclopirox] (0.833333 µM),96.5% (inactive)
6,Nc1nccs1 [aminothiazole] (10 µM),104% (inactive)
7,CC(C)c1nc(CN(C)C(=O)N[C@H](C(=O)N[C@@H](Cc2ccccc2)C[C@H](O)[C@H](Cc2ccccc2)NC(=O)OCc2cncs2)C(C)C)cs1 [ritonavir] (10 µM),104% (inactive)
8,O=[N+]([O-])c1cn2c(n1)OC[C@@H](OCc1ccc(-c3ccc(OC(F)(F)F)cc3)nc1)C2 (10 µM),110% (inactive)
9,Oc1cc2c(cc1O)C(c1ccccc1)CNCC2 (stereo unspecified) (10 µM),116% (inactive)
10,CNC(=O)c1cc(COc2nnc(Nc3ccc(Cl)cc3)c3ccoc23)ccn1 [telatinib] (10 µM),107% (inactive)
11,C=C1CC[C@H](O)C/C1=C/C=C1\CCC[C@]2(C)[C@@H]([C@H](C)CCCC(C)(C)O)CC[C@@H]12 [calcifediol] (10 µM),115% (inactive)
